{"source": "the OligoGym collection", "data": [{"biological_target": "C3orf33", "assay": "pooled miR-30 sensor sort-seq; sequence = guide strand", "conditions": "shRNA", "values": [{"sequence": "TACTCCAGCCAACTTAACCAGC", "sensor-assay potency score (higher = more potent)": -1.6}, {"sequence": "TTTTTCATAATAACTTTCTTTT", "sensor-assay potency score (higher = more potent)": -0.968}, {"sequence": "TTGAATTTTTCTAAGTAACTTT", "sensor-assay potency score (higher = more potent)": -0.235}, {"sequence": "TAACTTTCTTTTTTCAAGCTGA", "sensor-assay potency score (higher = more potent)": -0.0803}, {"sequence": "TCAAGCTGAAATCTGATCCTGT", "sensor-assay potency score (higher = more potent)": 0.793}, {"sequence": "TTAACAAGAACAGTTTTGCCAA", "sensor-assay potency score (higher = more potent)": -0.169}, {"sequence": "TTGTTCATGTTGTCTTTCCATA", "sensor-assay potency score (higher = more potent)": -1.3}, {"sequence": "TTCTTTTTCAGAGTCTTCCTTC", "sensor-assay potency score (higher = more potent)": 0.254}, {"sequence": "TTTAGCTCTTTTTGTAACCATG", "sensor-assay potency score (higher = more potent)": -1.58}, {"sequence": "TTTGATGTCAGTCGAATGCTTC", "sensor-assay potency score (higher = more potent)": -0.51}, {"sequence": "TATAAGTTCTCTGAACTTCAGT", "sensor-assay potency score (higher = more potent)": -0.164}, {"sequence": "TAAATTTTGATGTCAGTCGAAT", "sensor-assay potency score (higher = more potent)": -0.673}]}, {"biological_target": "C3orf64", "assay": "pooled miR-30 sensor sort-seq; sequence = guide strand", "conditions": "shRNA", "values": [{"sequence": "TATATGGACAAAGAGAGTCTTT", "sensor-assay potency score (higher = more potent)": -0.594}, {"sequence": "TAGAAGACTGTTCCAATCCTTT", "sensor-assay potency score (higher = more potent)": -0.485}, {"sequence": "TTCATCTTCACAGTTGTACAGT", "sensor-assay potency score (higher = more potent)": 0.304}, {"sequence": "TATAGGTCTGAAGTTGAGCTGA", "sensor-assay potency score (higher = more potent)": 0.14}, {"sequence": "TAACATGTTGTAATTCTTCTTA", "sensor-assay potency score (higher = more potent)": 0.391}]}]}
